# Results: PubChem BioAssay (NCATS)
# Results filed as inconclusive are left out. Active and inactive are the calls of the source. Calls come from the whole dose curve; as a rule, active = well fitted curve in either direction with a large enough effect (not every such curve was filed as active); inconclusive = small, poorly fitted or top-dose-only effect, or another doubt; inactive = flat fitted curve, though single readings scatter.
# Molecular target: Mitogen-activated protein kinase 10 (Mus musculus) (UniProt Q61831)
# Assay: JNK3 AlphaScreen Assay (AID 530);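 note: kinase came from lysate of stimulated human HepG2 cells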
# Conditions: JNK3 lysate, c-Jun phosphorylation; series mostly up to 57.1 µM
# Excerpt: NIH Chemical Genomics Center [NCGC]
# NIH Molecular Libraries Screening Centers Network [MLSCN]
# The c-jun N-terminal kinase (JNK) family are serine/threonine protein kinases that phosphorylate c-jun, a component of the transcription factor […] (AP-1). JNK kinases are members of the mitogen-activated protein kinase family including the extracellular regulated kinases and p38 kinases. Three JNK genes (JNK 1, 2, and 3) have been identified in humans so far. JNK1 and JNK2 have a broad distribution and JNK3 is primarily found in neuronal tissues and cardiac myocytes.
# JNK3 has been under consideration as a target for the treatment of neurodegenerative disorders. […] JNK pathway is also involved in pathological process in a mouse model of Parkinson's disease (Xia et al., 2001).
# Given these potential tissue distributions and links to neuroprotection, JNK3 inhibitors should provide useful investigational tools to study the role of this kinase in several diseases including, arthritis, stroke, myocardial infarction, ischemic injury and Parkinson's disease.
# A homogeneous AlphaScreen is developed to measure the activity of JNK3. AlphaScreen is a two bead-based proximity-dependent chemical energy transfer luminescent assay platform. The phosphorylation of a biotinylated c-jun substrate by JNK3 can be detected with an antibody raised against phosphorylated c-jun. This process brings streptavidin donor beads and Protein-A acceptor beads to within a proximity range of <200 nm, and subsequently lead a chemical luminescent reaction upon exciting donor beads with 680 nm laser excitation light. Inhibition of JNK3 activity by small molecules and subsequent decrease in the antibody binding to biotinylated c-jun could attenuate or abolish this chemical luminescent reaction.
# Yang DD, Kuan CY, Whitmarsh AJ, Rincon M, Zheng TS, Davis RJ, Rakic P and Flavell RA (1997) Absence of excitotoxicity-induced apoptosis in the hippocampus of mice lacking the Jnk3 gene. Nature 389:865-870. [PMID: 9349820]
# Herdegen T, Claret FX, Kallunki T, Martin-Villalba A, Winter C, Hunter T, and Karin M (1998) Lasting N-terminal phosphorylation of c-Jun and activation of c-Jun N-terminal kinases after neuronal injury. J.Neurosci. 18:5124-5135. [PMID: 9651196]
# Xia XG, Harding T, Weller M, Bieneman A, Uney JB and Schulz JB (2001) Gene transfer of the JNK interacting protein-1 protects dopaminergic neurons in the MPTP model of Parkinson's disease. Proc.Natl.Acad.Sci.U.S.A. 98:10433-10438.
# NCGC Assay Protocol Summary:
# GST-cJun (1-79) (Stratagene, La Jolla CA, #205145) was biotnylated by PerkinElmer (PerkinElmer-BioSignalInc. Montreal, Canada) and was detectable by the streptavidin Donor beads. Anti-(phospho)cJun (Ser73) antibody was from UpState (Charlottesvilles, VA, #06-659). JNK3-containing lysates were generated from HepG2 cells and pre-activated by interleukin1-beta and tumor necrosis factor alpha. All reagents were stored at -20 C before using. Phosphorylated biotinylated-GST-cJun was recognized by Anti-(phospho)cJun (Ser73) antibody and this process brings acceptor and donor beads together. Therefore JNK3 phosphorylation of cJun can be measured by Alpha reading by EnVision (PerkinElmer, Boston, MA).
# The composition of kinase buffer was (in mM) 20 tris- HCl (pH 7.6) 10 MgCl2, 1 DTT, and 0.1 Na3VO4 and 0.01% Tween-20. Beads were diluted in detection buffer containing (in mM) 20 tris-HCl (pH 7.7), 20 NaCl and 80 EDTA and 0.3% BSA. The assay was performed at room temperature. All compounds were screened as titrations from 0.6 nM to 46 uM final concentration. The assay was performed in 1536-well format (white solid bottom and untreated) as follows:
# Sequence,Parameter,Value,Description
# 1,Reagent,3 uL,Biotin-GST-cJun, Anti-(phospho)cJun and pre-activated JNK3-containing lysates
# 2,Compound,23 nL,Final concentration was 0.6nM to 46uM
# 3,Time,15 minutes,Room Temperature
# 4,Reagent,1 uL,ATP final concentration 10uM
# 6,Reagent,0.5 uL,2ng/well bead mixture
# […]
row,Structure (SMILES),outcome
1,CCN(CC)CCO[C@H]1CC[C@@]2(C)C(=CC[C@@H]3[C@H]2CC[C@]2(C)C(=O)CC[C@H]32)C1,inactive
2,O=C(O)Cc1cccnc1C(=O)O,inactive
3,CC(=O)O[C@@H]1CN2CCC1CC2,inactive
4,CN1CCN(C(=O)O[C@@H]2c3nccnc3C(=O)N2c2ccc(Cl)cn2)CC1,inactive
5,Oc1ccc2c3c1O[C@H]1c4c(c5ccccc5n4Cc4ccccc4)C[C@]4(O)[C@H](C2)N(CC2CC2)CC[C@@]314,inactive
6,C=CCN1CCC2(C)c3cc(O)ccc3C[C@H]1[C@H]2C,inactive
7,Cc1nc(N)sc1CCN,inactive
8,C=CCN1CC[C@]23c4c5ccc(O)c4O[C@@H]2C(=O)CC[C@]3(O)[C@H]1C5,inactive
9,C=C(C)CN1CC[C@@]23c4c5ccc(O)c4O[C@H]2c2[nH]c4ccccc4c2C[C@]3(O)[C@@H]1C5,inactive
10,COC1=CC(=O)OC(CCc2ccc3c(c2)OCO3)C1 (stereo not given),inactive
11,O=C(Cc1ccc(Cl)c(Cl)c1)N1CCCC[C@H]1CN1CCCC1,inactive
12,O=C1CC[C@@]2(O)[C@H]3Cc4ccc(O)c5c4[C@@]2(CCN3CC2CC2)[C@@H]1O5,inactive
13,COC(=O)CN1CN(c2ccccc2)C2(CCN(Cc3ccc4ccccc4c3)CC2)C1=O,inactive
14,COC(=O)c1ccccc1C(=O)OC,inactive
15,COc1cc(CCN)ccc1O,inactive
16,NC[C@H](CC(=O)O)c1ccc(Cl)cc1,inactive
17,S=C=Nc1cccc(C2(N3CCCCC3)CCCCC2)c1,inactive
18,CC(=O)/C=C/c1ccccc1,inactive
19,CNCC/C=C\c1cccnc1,inactive
20,CC1=C(O)C(=O)[C@H]2O[C@@H]2C1=O,inactive

row,Structure (SMILES),outcome
1,CCOC(OCC)P(=O)(O)CCCN,inactive
2,c1cncc([C@@H]2CCCCN2)c1,inactive
3,CNc1ccc2oc(C[C@H]3O[C@]4(CC[C@H]3C)O[C@H]([C@H](C)C(=O)c3ccc[nH]3)[C@H](C)C[C@H]4C)nc2c1C(=O)O,inactive
4,COc1ccc2[nH]cc(CCN(C)C)c2c1,inactive
5,Clc1cncc(N2CCNCC2)n1,inactive
6,CN1CC[C@@]23CCCC[C@@H]2[C@@H]1Cc1ccc(O)cc13,inactive
7,Oc1ccccc1Cl,inactive
8,NC[C@H](CP(=O)(O)O)c1ccc(Cl)cc1,inactive
9,C/C(=C\[C@@H](N)C(=O)O)CP(=O)(O)O,inactive
10,CP(=O)(O)CCCN,inactive
11,NC(N)=Nc1ccc2[nH]c3c(c2c1)C[C@]1(O)[C@@H]2Cc4ccc(O)c5c4[C@]1(CCN2CC1CC1)[C@@H]3O5,inactive
12,C#CCN1C(C)=C(C(=O)CCO)[C@@H](c2cccc(-n3oo3)c2)C(C(=O)OC)=C1C,inactive
13,CC(C)[C@@]1(NC(=O)[C@@H]2C[C@H]3c4cccc5[nH]cc(c45)C[C@@H]3N(C)C2)O[C@@]2(O)[C@H]3CCCN3C(=O)[C@H](Cc3ccccc3)N2C1=O,inactive
14,CCCOc1ccc2[nH]cc(C3=CCNCC3)c2n1,inactive
15,O=C(O)[C@H]1[C@H]2CN[C@H](C(=O)O)[C@H]21,inactive
16,Cl.Cl.Cl.Cl.Cl.Cl.N.N.N.N.NNNNN.NNNNN.O.O.[Ru].[Ru].[Ru],inactive
17,CN(C(=O)Cc1ccc(Cl)c(Cl)c1)[C@H](CN1CCCC1)c1cccc(N=C=S)c1,inactive
18,CC(C)(Cc1c[nH]c2ccc(Cl)cc12)NCCOc1ccccc1OCC1CC1,inactive
19,N[C@H](CP(=O)(O)O)C(=O)O,inactive
20,C=C(C)[C@H]1CN[C@H](C(=O)O)[C@@H]1CC(=O)O,inactive
